Experimental data as given in the supplement of paper PMC10849652.
Targets with a hit are over-represented here; the source holds about 7,900 in all. About 0.6% of all pairs of compound and target were hits.

compound: COc1cccc2cc(-c3nc([C@H]4CC[C@H](C(=O)O)CC4)n4ncnc(N)c34)[nH]c12; experiment: log2 fold change, soluble protein after heating vs DMSO (PISA); higher = thermal stabilisation; K562 cells, 10 uM, 30 min; active = over 0.2 and 3.5 SD of the protein, either way, in both replicates (recomputed)
How it was run: (§1)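 Thermal stability values are relative to control samples and come from duplicates. They are expressed as log2 fold changes. For measurement, K562 cells (2×10^6 cells/mL) received 10 μM compound for 30 min, and aliquots were heated for 3 min over 48°C-58°C, pooled, and extracted at 4°C in PBS with 0.5% NP-40. Soluble protein, the supernatant after 21,000xg for 90 min, was quantified by TMTpro 16plex LC-MS/MS with equalised channel sums.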

Chain of UniProt P55795 (P55795 whole entry, looked up): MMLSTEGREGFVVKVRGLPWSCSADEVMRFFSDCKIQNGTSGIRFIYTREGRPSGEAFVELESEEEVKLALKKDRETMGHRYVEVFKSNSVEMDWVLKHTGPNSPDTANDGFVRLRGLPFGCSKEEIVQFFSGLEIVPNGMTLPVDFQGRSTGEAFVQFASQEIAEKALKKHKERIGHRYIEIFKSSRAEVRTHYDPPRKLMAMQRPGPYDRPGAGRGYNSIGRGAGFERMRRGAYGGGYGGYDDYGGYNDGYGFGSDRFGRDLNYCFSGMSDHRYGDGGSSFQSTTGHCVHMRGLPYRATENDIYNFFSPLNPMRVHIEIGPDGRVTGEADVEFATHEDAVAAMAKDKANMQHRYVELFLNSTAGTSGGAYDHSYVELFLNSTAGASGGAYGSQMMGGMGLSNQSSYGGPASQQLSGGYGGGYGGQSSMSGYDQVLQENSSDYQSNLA
Chain of UniProt P52655 (P52655 whole entry, looked up): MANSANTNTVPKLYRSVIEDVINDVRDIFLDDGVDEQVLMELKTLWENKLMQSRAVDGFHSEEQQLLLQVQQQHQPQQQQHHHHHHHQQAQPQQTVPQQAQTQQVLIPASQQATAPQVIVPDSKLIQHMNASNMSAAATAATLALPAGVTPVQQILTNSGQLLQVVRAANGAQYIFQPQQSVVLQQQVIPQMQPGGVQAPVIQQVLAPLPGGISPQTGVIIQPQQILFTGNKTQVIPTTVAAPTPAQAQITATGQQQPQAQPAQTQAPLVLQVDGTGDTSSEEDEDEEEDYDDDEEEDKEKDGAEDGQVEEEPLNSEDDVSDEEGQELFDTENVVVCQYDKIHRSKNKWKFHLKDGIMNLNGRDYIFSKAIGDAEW
Chain of UniProt O95363 (O95363 whole entry, looked up): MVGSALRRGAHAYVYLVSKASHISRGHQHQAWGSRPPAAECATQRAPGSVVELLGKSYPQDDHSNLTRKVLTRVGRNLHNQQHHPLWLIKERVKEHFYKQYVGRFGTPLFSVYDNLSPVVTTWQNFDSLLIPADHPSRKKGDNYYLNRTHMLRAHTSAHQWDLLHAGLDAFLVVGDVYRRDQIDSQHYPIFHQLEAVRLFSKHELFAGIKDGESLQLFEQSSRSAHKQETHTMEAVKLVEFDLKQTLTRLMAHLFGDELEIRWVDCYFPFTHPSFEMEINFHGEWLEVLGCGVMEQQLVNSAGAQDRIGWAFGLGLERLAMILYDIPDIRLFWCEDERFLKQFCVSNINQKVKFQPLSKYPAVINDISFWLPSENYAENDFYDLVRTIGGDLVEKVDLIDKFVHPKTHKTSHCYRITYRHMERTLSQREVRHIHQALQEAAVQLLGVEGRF
Chain of UniProt Q658Y4 (Q658Y4 whole entry, looked up): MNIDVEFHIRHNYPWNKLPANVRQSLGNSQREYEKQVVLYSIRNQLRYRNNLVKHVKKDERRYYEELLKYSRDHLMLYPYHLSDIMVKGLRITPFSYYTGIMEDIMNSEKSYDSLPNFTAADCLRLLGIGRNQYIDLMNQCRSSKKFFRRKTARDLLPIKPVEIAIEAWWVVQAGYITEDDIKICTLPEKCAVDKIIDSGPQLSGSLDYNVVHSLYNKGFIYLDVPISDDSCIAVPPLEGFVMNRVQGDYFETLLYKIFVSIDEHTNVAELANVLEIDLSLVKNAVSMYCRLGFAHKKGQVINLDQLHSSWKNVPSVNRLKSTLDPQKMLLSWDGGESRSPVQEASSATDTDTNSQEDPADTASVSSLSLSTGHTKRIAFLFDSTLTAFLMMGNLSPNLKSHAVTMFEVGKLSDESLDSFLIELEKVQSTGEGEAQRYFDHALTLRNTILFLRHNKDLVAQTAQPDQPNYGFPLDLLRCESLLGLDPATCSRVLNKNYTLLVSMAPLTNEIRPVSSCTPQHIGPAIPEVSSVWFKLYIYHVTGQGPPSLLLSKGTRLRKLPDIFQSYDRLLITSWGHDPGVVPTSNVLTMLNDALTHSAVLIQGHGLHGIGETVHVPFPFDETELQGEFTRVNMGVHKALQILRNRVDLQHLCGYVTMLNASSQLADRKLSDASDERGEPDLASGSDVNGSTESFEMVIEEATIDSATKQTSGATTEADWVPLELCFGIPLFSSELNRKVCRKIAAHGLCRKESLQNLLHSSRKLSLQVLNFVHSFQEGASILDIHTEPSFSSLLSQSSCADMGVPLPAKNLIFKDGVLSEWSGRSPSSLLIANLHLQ
Chain of UniProt Q8TEQ6 (Q8TEQ6 whole entry, looked up): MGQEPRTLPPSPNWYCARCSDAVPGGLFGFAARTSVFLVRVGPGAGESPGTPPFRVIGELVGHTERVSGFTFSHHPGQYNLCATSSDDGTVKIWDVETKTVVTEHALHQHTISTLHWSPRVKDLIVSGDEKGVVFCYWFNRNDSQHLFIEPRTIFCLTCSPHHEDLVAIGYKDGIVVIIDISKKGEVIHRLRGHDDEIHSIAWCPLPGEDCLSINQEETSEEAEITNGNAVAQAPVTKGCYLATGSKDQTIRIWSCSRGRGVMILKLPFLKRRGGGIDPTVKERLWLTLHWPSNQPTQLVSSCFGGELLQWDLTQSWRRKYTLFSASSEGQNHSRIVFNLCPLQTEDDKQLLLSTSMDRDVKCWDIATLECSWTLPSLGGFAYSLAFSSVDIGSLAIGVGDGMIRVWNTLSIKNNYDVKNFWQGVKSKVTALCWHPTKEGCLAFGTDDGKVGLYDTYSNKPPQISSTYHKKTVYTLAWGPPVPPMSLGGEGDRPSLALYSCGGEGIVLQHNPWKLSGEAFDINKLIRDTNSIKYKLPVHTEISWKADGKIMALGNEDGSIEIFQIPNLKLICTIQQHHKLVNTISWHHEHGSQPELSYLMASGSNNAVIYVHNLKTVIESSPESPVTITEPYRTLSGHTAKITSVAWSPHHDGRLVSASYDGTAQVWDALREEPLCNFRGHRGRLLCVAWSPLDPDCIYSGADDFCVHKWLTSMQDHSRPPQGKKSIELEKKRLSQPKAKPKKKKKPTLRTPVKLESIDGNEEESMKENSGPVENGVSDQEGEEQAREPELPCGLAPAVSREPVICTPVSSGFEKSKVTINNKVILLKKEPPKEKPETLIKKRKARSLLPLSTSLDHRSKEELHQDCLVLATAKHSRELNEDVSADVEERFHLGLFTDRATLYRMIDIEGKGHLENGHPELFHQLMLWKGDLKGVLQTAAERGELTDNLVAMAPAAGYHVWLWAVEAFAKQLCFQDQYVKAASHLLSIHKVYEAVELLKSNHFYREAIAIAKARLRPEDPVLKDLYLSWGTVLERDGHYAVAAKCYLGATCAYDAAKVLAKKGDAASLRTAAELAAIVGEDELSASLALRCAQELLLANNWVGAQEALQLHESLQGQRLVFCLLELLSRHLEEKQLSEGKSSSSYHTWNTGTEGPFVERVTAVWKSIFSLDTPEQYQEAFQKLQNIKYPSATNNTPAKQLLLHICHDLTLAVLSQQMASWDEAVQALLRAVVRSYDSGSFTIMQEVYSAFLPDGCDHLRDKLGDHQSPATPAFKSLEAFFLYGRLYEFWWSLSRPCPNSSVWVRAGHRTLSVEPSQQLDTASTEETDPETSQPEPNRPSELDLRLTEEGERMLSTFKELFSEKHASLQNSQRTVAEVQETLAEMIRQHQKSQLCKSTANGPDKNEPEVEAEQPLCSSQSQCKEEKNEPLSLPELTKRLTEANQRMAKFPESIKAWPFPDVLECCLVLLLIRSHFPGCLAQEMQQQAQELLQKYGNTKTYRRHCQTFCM
Chain of UniProt P49356 (P49356 whole entry, looked up): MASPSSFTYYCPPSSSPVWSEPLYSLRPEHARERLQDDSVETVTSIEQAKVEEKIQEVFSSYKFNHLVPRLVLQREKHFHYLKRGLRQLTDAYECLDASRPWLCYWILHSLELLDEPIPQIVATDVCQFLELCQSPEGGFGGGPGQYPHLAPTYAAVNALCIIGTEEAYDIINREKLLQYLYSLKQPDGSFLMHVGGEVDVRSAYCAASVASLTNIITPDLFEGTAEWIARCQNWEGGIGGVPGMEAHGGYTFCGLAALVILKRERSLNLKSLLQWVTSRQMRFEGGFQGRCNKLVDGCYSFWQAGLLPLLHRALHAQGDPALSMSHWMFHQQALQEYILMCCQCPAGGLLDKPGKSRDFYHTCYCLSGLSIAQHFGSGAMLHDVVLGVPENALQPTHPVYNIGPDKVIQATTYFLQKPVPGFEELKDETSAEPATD
Chain of UniProt P00367 (P00367 whole entry, looked up): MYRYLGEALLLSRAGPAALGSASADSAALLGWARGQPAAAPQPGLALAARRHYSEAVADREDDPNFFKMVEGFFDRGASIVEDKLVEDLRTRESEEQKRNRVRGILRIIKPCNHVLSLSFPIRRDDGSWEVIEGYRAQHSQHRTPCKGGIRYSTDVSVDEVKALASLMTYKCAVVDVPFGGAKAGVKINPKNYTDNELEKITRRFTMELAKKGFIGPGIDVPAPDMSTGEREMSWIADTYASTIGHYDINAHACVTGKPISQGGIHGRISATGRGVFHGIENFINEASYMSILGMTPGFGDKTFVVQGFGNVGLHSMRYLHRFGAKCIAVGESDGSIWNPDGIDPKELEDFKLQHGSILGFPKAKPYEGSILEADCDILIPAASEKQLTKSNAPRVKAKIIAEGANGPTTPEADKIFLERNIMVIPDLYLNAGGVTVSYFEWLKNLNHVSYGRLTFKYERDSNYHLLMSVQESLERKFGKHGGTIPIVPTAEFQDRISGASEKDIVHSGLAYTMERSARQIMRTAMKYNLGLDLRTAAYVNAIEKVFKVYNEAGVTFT
Chain of UniProt P30519 (P30519 whole entry, looked up): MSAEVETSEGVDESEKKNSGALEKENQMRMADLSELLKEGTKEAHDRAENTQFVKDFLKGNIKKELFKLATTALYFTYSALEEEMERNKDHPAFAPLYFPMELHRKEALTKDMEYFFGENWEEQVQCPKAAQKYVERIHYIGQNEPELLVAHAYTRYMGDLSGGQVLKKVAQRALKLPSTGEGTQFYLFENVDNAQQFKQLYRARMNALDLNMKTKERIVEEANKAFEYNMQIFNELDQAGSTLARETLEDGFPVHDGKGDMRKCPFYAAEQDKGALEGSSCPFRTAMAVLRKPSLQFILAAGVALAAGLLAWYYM

Row | Target | log2 fold change
1 | HP1BP3 (UniProt Q5SSJ5) | -0.024 (inactive)
2 | FARS2 (UniProt O95363) | 0.113 (inactive)
3 | HNRNPH2 (UniProt P55795) | -0.079 (inactive)
4 | GEMIN5 (UniProt Q8TEQ6) | -0.035 (inactive)
5 | FNTB (UniProt P49356) | 0.024 (inactive)
6 | GTF2A1 (UniProt P52655) | 0.043 (inactive)
7 | FAM91A1 (UniProt Q658Y4) | 0.035 (inactive)
8 | HBQ1 (UniProt P09105) | 0.091 (inactive)
9 | GGT7 (UniProt Q9UJ14) | 0.05 (inactive)
10 | HMOX2 (UniProt P30519) | -0.041 (inactive)
11 | GLUD1 (UniProt P00367) | 0.057 (inactive)

compound: CS(=O)(=O)CCNCc1ccc(-c2ccc3ncnc(Nc4ccc(OCc5cccc(F)c5)c(Cl)c4)c3c2)o1 [lapatinib]; experiment: as above
How it was run: as §1

Row | Target | log2 fold change
12 | HECTD1 (UniProt Q9ULT8) | 0.096 (inactive)
13 | FMC1 (UniProt Q96HJ9) | -0.018 (inactive)
14 | GABARAPL2 (UniProt P60520) | -0.006 (inactive)
15 | HOMER1 (UniProt Q86YM7) | 0.073 (inactive)
16 | H2AZ1 (UniProt P0C0S5) | 0 (inactive)
17 | GOLGB1 isoform 2 (UniProt Q14789) | 0.046 (inactive)
18 | GLCCI1 (UniProt Q86VQ1) | -0.02 (inactive)
19 | GUSB (UniProt P08236) | 0.016 (inactive)
20 | H2AFX (UniProt P16104) | 0.054 (inactive)
21 | HSPA8 (UniProt E9PK54) | 0.17 (inactive)
22 | HBA1 (UniProt P69905) | 0.036 (inactive)
23 | FKBP7 (UniProt Q9Y680) | -0.065 (inactive)
24 | GYG1 (UniProt P46976) | 0.051 (inactive)
25 | HNRNPH1 (UniProt P31943) | 0.046 (inactive)
26 | HBZ (UniProt P02008) | 0.007 (inactive)
27 | GALC (UniProt P54803) | 0.042 (inactive)
28 | FUCA2 (UniProt Q9BTY2) | 0.025 (inactive)

Row | Target | log2 fold change
29 | GEMIN2 (UniProt O14893) | 0.034 (inactive)
30 | FANCD2 isoform 1 (UniProt Q9BXW9) | -0.025 (inactive)
31 | GNAS (UniProt Q5JWF2) | 0.02 (inactive)
32 | HSD17B12 (UniProt Q53GQ0) | 0.369 (active)
33 | HAT1 (UniProt O14929) | -0.002 (inactive)
34 | GLS (UniProt O94925) | -0.052 (inactive)
35 | HP1BP3 (UniProt Q5SSJ5) | 0.044 (inactive)
36 | FARS2 (UniProt O95363) | -0.061 (inactive)
37 | HNRNPH2 (UniProt P55795) | 0.057 (inactive)
38 | GEMIN5 (UniProt Q8TEQ6) | 0.015 (inactive)
39 | FNTB (UniProt P49356) | 0.18 (inactive)
40 | GTF2A1 (UniProt P52655) | 0.006 (inactive)
41 | FAM91A1 (UniProt Q658Y4) | 0.045 (inactive)
42 | HBQ1 (UniProt P09105) | 0.001 (inactive)
43 | GGT7 (UniProt Q9UJ14) | -0.062 (inactive)
44 | HMOX2 (UniProt P30519) | -0.045 (inactive)
45 | GLUD1 (UniProt P00367) | 0.178 (inactive)
